Percent Effect data for 10 molecules are collected here from ChEMBL document CHEMBL3988442, “University of Dundee, Small-Polar-MMV Screening Library” (2021).

Structures are written as SMILES. For some assays here: Results with a measured potency or affinity are listed apart.

Holding throughout (set-up): scale not given: direction of the effect not stated beside the values
Assay [1] concerns the target Protein translocase subunit SecA (Escherichia coli (strain K12)) (UniProt P10408). Nature of the assay: Assay to Identify E. coli SecA ATPase Inhibitors. It is filed as functional. The following applies: 30 µM.
The target in assay [2] is T1, Ubiquitin-activating enzyme e1, putative (Leishmania donovani (strain BPK282A1)) (UniProt E9BSI1).
T1 sequence (whole entry): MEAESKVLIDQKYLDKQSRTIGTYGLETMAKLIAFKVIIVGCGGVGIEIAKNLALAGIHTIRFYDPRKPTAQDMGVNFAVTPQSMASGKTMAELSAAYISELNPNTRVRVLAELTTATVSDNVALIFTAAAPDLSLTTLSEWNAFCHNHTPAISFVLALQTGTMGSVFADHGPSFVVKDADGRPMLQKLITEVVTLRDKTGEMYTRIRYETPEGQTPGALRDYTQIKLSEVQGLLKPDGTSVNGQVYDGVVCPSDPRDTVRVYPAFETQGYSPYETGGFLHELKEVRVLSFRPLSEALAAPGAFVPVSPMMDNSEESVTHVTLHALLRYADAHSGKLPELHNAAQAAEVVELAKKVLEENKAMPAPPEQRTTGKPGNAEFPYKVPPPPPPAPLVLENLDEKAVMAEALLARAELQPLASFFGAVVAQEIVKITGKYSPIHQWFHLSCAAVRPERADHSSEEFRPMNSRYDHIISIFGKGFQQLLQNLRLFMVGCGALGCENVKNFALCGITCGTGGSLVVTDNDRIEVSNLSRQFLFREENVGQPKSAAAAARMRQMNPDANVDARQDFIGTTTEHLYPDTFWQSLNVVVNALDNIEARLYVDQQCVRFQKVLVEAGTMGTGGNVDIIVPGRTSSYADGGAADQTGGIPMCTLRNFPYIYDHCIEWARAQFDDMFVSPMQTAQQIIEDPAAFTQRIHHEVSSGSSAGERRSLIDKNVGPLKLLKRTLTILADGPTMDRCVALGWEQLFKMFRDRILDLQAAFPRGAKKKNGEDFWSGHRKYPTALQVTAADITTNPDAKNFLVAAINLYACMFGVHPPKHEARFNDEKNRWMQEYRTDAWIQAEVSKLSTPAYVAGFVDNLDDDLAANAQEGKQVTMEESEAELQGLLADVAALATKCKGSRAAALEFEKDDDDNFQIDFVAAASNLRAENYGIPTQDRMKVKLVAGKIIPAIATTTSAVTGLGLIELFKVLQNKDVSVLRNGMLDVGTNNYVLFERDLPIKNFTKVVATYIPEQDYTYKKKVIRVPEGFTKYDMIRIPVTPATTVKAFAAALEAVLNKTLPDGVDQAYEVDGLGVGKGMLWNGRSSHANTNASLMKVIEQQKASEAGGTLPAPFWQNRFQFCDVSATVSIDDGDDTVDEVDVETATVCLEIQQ
Put plainly: Leishmania donovani Ubiquitin Activating Enzyme (LdE1). It is filed as functional. Conditions: 30 µM.

The target of assay [3] is AMP-activated protein kinase, AMPK (Homo sapiens) (UniProt P54646+O43741+P54619+Q9UGJ0+Q9Y478+Q13131+Q9UGI9). Nature of the assay: AMP-dependent Kinase enzyme assay. An in vitro enzyme assay that detects ADP turnover that is directly proportional to AMPK activity. This uses naive AMPK that is activated during the assay with MK-8722. It is filed as functional. Conditions: 30 µM.

Assay [4] deals with Sialic acid-binding Ig-like lectin 9 (Homo sapiens) (UniProt Q9Y336). Nature of the assay: Hs-Siglec9 ALPHAscreen SOP 20170721. Conditions: 10 µM. (Bead proximity is the source of the signal in Alpha formats.)
Assay [5] relates to Trypanosoma cruzi. Put plainly: Trypanosoma cruzi phosphomannomutase and mannose-1-phosphate guanylyltransferase assay. It is filed as functional. The following applies: 10 µM.
Assay [6] deals with T2, Arginase-2, mitochondrial (Homo sapiens) (UniProt P78540).
T2 sequence (whole entry): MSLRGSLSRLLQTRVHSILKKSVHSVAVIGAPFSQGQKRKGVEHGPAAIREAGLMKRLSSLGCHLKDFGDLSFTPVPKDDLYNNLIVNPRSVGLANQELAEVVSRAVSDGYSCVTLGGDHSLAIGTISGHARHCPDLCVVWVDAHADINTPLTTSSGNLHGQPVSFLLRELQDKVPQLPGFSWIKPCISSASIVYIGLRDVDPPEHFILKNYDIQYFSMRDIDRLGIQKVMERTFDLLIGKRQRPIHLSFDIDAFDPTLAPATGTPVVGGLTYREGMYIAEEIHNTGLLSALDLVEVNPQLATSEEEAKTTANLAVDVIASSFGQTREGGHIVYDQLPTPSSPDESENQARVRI
Nature of the assay: in vitro enzyme assay to detect the production of urea directly proportional to the activity of Arginase II. Further: in the data most compounds retested in dose-response had high values. It counts as functional. Conditions: 33.3 µM.

The target of assay [7] is T3, Proteasome subunit beta (Trypanosoma cruzi) (UniProt O96673).
T3 sequence (whole entry): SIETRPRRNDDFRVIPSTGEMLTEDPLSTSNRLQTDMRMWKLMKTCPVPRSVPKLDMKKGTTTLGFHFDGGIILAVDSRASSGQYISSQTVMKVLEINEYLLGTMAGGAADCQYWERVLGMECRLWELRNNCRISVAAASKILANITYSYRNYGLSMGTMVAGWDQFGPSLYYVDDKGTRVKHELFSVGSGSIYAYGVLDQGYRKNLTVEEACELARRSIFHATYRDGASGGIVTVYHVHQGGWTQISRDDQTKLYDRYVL
Put plainly: Trypanosoma cruzi proteasome chymotrypsin-like activity (TcProtChymo) assay. Further: in the data most compounds retested in dose-response had high values. It is filed as functional. The following applies: 9.37 µM.

For assay [8], the species on record is Homo sapiens. Put plainly: To identify inhibition of the IFN signalling (Jak-Stat) pathway via expression of an eGFP reporter gene under the control of an IFN-stimulated response element (ISRE) containing MxA promoter. The following applies: 30 µM. It counts as functional. (In general: Reporter assays use an easily measured gene product as a stand-in for the process of interest.)

Assay [9] concerns the target T4, Tyrosyl-tRNA synthetase, putative (Trypanosoma cruzi (strain CL Brener)) (UniProt Q4DSP6).
T4 sequence (whole entry): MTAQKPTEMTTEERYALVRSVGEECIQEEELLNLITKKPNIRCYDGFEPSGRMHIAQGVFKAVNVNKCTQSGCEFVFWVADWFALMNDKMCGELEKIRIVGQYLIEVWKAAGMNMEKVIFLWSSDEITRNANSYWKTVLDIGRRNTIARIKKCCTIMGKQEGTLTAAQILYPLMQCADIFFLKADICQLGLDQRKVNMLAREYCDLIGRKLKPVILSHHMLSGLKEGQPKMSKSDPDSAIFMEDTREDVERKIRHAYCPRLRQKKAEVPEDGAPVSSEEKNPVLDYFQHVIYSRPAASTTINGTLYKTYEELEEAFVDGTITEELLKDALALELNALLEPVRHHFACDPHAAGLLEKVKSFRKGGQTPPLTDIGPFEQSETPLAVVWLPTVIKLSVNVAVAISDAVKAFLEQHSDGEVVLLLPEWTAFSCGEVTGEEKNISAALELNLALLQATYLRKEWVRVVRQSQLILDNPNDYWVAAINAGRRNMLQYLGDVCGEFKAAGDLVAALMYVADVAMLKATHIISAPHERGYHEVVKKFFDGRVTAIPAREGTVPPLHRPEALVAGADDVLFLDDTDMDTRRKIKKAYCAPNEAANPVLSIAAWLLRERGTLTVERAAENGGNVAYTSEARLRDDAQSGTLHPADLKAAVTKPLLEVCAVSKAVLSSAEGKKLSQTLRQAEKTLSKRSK
Put plainly: Trypanosoma cruzi tyrosyl tRNA synthetase (TcYRS) _High Tyrosine SOP. Further: in the data most compounds retested in dose-response had high values. It is filed as functional. The following applies: 30 µM.

Assay [10] concerns the target T4, Tyrosyl-tRNA synthetase, putative (Trypanosoma cruzi (strain CL Brener)). Nature of the assay: Trypanosoma cruzi tyrosyl tRNA synthetase (TcYRS) SOP. It counts as functional. The following applies: 30 µM.
For assay [11], the target named is Chromo domain-containing protein 1 (Saccharomyces cerevisiae (strain ATCC 204508 / S288c) (Baker's yeast)) (UniProt P32657). Put plainly: ScCHD-1 Enzyme Inhibition Assay. Further: in the data most compounds retested in dose-response had high values. It is filed as functional. Conditions: 30 µM.
Chromo domain-containing protein 1 (Saccharomyces cerevisiae (strain ATCC 204508 / S288c) (Baker's yeast)), sequence (P32657 whole entry, the tested form may be a part): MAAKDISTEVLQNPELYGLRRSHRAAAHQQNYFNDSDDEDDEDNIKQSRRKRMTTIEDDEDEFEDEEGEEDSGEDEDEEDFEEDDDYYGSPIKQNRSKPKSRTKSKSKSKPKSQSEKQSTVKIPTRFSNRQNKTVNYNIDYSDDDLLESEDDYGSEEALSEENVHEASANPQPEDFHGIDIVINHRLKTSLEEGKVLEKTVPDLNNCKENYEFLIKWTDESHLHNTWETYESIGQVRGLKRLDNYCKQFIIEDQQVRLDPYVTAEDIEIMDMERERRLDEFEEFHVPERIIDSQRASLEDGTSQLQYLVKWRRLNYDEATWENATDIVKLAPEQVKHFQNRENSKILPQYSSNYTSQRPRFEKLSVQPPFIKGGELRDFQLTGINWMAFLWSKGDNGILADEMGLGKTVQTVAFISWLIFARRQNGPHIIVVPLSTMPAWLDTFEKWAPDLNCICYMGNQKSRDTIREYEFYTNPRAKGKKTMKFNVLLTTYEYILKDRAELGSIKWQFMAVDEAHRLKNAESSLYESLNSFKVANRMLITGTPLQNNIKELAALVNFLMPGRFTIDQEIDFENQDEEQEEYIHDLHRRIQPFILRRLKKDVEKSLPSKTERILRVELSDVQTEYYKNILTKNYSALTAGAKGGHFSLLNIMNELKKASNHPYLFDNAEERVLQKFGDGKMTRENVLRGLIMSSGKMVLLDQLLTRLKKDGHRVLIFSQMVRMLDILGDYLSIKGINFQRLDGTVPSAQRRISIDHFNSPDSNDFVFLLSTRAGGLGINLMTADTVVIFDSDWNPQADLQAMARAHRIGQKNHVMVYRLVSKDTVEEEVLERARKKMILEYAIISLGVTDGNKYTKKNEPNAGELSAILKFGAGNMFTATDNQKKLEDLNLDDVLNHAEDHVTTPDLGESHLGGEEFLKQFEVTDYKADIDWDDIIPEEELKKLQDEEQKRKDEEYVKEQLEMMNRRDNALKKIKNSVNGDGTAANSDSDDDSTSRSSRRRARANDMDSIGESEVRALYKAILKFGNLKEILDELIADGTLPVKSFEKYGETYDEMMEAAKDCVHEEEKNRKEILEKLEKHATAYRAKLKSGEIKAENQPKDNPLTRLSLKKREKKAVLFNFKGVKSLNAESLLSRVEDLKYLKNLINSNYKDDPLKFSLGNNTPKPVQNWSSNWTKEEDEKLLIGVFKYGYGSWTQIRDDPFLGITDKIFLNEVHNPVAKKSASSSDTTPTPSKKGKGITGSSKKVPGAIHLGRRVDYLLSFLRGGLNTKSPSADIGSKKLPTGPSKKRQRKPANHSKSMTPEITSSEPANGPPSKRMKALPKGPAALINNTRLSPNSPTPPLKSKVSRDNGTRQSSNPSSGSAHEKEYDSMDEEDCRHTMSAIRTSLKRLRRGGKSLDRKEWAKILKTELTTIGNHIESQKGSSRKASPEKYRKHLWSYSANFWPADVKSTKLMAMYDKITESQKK

Protein translocase subunit SecA (Escherichia coli (strain K12)), sequence (P10408 whole entry): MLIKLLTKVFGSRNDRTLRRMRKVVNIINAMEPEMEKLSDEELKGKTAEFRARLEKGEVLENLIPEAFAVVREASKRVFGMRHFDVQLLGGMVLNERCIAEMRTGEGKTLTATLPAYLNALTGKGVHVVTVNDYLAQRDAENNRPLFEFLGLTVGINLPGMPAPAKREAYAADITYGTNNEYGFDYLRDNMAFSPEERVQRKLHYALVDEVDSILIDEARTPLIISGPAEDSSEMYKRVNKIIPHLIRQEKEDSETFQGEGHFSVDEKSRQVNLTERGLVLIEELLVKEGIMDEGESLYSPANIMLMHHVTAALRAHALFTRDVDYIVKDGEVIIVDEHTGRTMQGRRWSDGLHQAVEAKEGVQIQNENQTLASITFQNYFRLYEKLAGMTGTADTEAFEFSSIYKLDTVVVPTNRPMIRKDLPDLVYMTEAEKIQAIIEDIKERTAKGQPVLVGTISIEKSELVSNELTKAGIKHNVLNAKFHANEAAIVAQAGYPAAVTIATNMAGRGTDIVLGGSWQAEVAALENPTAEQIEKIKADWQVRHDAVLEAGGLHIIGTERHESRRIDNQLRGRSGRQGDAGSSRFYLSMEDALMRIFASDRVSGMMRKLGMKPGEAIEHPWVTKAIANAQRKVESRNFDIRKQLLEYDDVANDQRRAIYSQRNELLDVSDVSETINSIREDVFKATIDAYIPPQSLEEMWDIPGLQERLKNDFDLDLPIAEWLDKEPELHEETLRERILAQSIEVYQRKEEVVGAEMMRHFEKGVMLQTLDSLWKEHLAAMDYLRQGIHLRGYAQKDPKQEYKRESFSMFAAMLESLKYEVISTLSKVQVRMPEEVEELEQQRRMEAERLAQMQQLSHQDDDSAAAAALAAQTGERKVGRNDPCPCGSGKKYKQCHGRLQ
Sialic acid-binding Ig-like lectin 9 (Homo sapiens), sequence (Q9Y336 whole entry): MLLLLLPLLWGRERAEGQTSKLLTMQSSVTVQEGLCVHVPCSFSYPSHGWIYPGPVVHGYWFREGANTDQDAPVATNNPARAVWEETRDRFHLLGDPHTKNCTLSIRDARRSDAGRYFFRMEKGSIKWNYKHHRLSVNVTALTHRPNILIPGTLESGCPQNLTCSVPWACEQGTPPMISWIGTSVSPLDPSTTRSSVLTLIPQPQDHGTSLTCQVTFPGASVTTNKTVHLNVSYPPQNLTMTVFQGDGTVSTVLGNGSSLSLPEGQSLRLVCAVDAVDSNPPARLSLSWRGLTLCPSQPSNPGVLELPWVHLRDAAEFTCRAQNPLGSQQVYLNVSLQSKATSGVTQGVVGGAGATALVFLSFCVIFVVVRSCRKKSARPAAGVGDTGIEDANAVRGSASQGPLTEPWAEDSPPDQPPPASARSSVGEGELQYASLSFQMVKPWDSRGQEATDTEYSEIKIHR

`CC(=O)NCC(=O)N1Cc2nccn2CC(Cn2cccn2)C1` (stereo not given): the Percent Effect in assay [1] is -2.33%; in [2], -2.7%; in assay [3], 5.56%; in [4] it was -2.67%; in [5], -5.38%; in assay [6], 1.59%. The Percent Effect in assay [7] is 18.6%; in [8], 3.41%; in assay [9], 5.41%; in assay [10], 7.69%; in [11], -0.528%.

For `Cn1nc(C#N)c2c1CN(C(=O)c1cccnc1)CCC2`, the Percent Effect in assay [1] was -4.61%; in [2], 2.6%; in assay [3] it was -0.491%; in assay [4], -7%; in assay [5], -2.66%; in assay [6], -1.94%. For the same molecule, the Percent Effect in assay [7] was 3.13%; in assay [8], 6.32%; in assay [9], -2.12%; in assay [10], -6.41%; in assay [11], -0.821%.

Take `CN(C)CCN1CCC2(CC1)CN(c1cccnc1)C(=O)CO2`: the Percent Effect in [1] was -2.58%; in [2] it was 10.8%; in assay [3] it was 0.668%; in assay [4] it was -8.57%; in assay [5] it was -5.18%; in assay [6], 2.23%. Moreover, the Percent Effect was 24.4% in assay [7]; 12.1% in assay [8]; 4.32% in [9]; 10.3% in assay [10]; -2.65% in assay [11].

As to `Cc1cccc(CS(=O)(=O)CC(=O)NCCCOC(C)C)c1`, the Percent Effect in [1] was -4.74%; in assay [2], 18.2%; in assay [3], -13.1%; in assay [4], 5.88%; in assay [5], 9.74%; in assay [6], 3.92%. The Percent Effect in assay [7] was 4.05%; in [8] it was 23.9%; in [9] it was 7.77%; in assay [10] it was 24.4%; in assay [11], -10.7%.

On to `O=C(NCCNc1ncccn1)C1CC(=O)N(CC(F)(F)F)C1` (stereo not given), for which the Percent Effect in assay [1] is -0.757%; in assay [2] it was 16.2%; in assay [3], -5.02%; in assay [4], -3.51%; in assay [5] it was -7.26%; in assay [6], -4.81%. In addition, the Percent Effect was 5.59% in [7]; 16.5% in assay [8]; 9.36% in assay [9]; 13.6% in [10]; -6.16% in [11].

For `CCNC(=O)c1cnc(Cc2ccc(F)cc2)s1`, the Percent Effect was -3.2% in assay [1]; -2.67% in [2]; 3.74% in assay [3]; 1.03% in assay [4]; -1.27% in assay [5]; 4.17% in assay [6]. In addition, the Percent Effect in assay [7] is 8.72%; in assay [8], 14.1%; in assay [9], 3.83%; in [10], 8.64%; in [11] it was -2.95%.

Take `COCCn1cc(C(=O)N2CCCC2c2cccc(F)c2)ccc1=O` (stereo not given): the Percent Effect in assay [1] is 1.54%; in assay [2], -5.41%; in assay [3], -0.655%; in [4] it was 0.523%; in assay [5] it was -2.7%; in assay [6], 2.38%. Moreover, the Percent Effect in [7] is 7.07%; in assay [8], -0.304%; in [9], -2.65%; in [10], -56.1%; in assay [11] it was -2.35%.

Regarding `COc1ccc(-c2nc(CN3CCCC3Cn3cccn3)no2)cc1` (stereo not given), the Percent Effect in assay [1] was -6.58%; in assay [2], 7.79%; in assay [3], -5.32%; in assay [4] it was 11.9%; in [5], 8.99%; in [6] it was -6.41%. In addition, the Percent Effect in assay [7] was 9.12%; in [8], 12.7%; in [9] it was 5.83%; in assay [10] it was 21.9%; in [11] it was -11.9%.

In the case of `CCc1noc(C(C)N(C)CC(=O)Nc2c(C)cccc2C)n1` (stereo not given), the Percent Effect is 1.06% in assay [1]; 11% in assay [2]; 6.59% in assay [3]; 4.7% in assay [4]; 4.31% in assay [5]; 16.8% in assay [6]. In addition, the Percent Effect in [7] is 8.7%; in [8] it was -3.6%; in [9], 4.3%; in [10], 15%; in assay [11] it was -7.1%.

With `CCN(CC)c1ccc(NS(=O)(=O)c2cncc(F)c2)cn1`, the Percent Effect in [1] is 1.55%; in assay [2], 13.7%; in assay [3], 2.14%; in assay [4], 7.06%; in [5], 3.57%; in [6] it was -5.99%. Moreover, the Percent Effect in [7] is 4.71%; in assay [8] it was -23.6%; in assay [9], 6.25%; in assay [10] it was 11.1%; in [11], -6.32%.
